# Data from the supplement of paper PMC8728848.
# About 410 targets per protein were measured; listed, in parts, are those with the strongest signals and a random draw of the rest.
# B1: Siglec-F (Mus musculus), Q920G3 (protein)
# chain: MRWAWLLPLLWAGCLATDGYSLSVTGSVTVQEGLCVFVACQVQYPNSKGPVFGYWFREGANIFSGSPVATNDPQRSVLKEAQGRFYLMGKENSHNCSLDIRDAQKIDTGTYFFRLDGSVKYSFQKSMLSVLVIALTEVPNIQVTSTLVSGNSTKLLCSVPWACEQGTPPIFSWMSSALTSLGHRTTLSSELNLTPRPQDNGTNLTCQVNLPGTGVTVERTQQLSVIYAPQKMTIRVSWGDDTGTKVLQSGASLQIQEGESLSLVCMADSNPPAVLSWERPTQKPFQLSTPAELQLPRAELEDQGKYICQAQNSQGAQTASVSLSIRSLLQLLGPSCSFEGQGLHCSCSSRAWPAPSLRWRLGEGVLEGNSSNGSFTVKSSSAGQWANSSLILSMEFSSNHRLSCEAWSDNRVQRATILLVSGPKVSQAGKSETSRGTVLGAIWGAGLMALLAVCLCLIFFTVKVLRKKSALKVAATKGNHLAKNPASTINSASITSSNIALGYPIQGHLNEPGSQTQKEQPPLATVPDTQKDEPELHYASLSFQGPMPPKPQNTEAMKSVYTEIKIHKC
# Tests used:
# Test in all cases: glycan array binding signal (z-score within array); higher = stronger binding
# Settings in all cases: glycan notation: IUPAC condensed, linker removed
# [1] = target: Fuc(a1-2)Gal(b1-3)[Fuc(a1-4)]GlcNAc
# How it was run: (§1)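 From the Consortium for Functional Glycomics database, 3228 arrays were curated, keeping only those whose protein sequence was available. Binding is given as a within-array Z-score averaged across arrays sharing a protein sequence and across linkers. Negative Z-scores can be read as non-binding.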
# [2] = target: Fuc(a1-2)Gal(b1-3)[Fuc(a1-4)]GlcNAc(b1-2)Man(a1-3)[Fuc(a1-2)Gal(b1-3)[Fuc(a1-4)]GlcNAc(b1-2)Man(a1-6)]Man(b1-4)GlcNAc(b1-4)GlcNAc
# How it was run: as §1
# [3] = target: Fuc(a1-2)Gal(b1-3)[Fuc(a1-4)]GlcNAc(b1-3)[Fuc(a1-3)[Gal(b1-4)]GlcNAc(b1-6)]Gal(b1-4)Glc
# How it was run: as §1
# Fuc(a1-2)Gal6S(b1-4)Glc = target: Fuc(a1-2)Gal6S(b1-4)Glc
# How it was run: as §1
# [4] = target: Fuc(a1-2)[Gal(a1-3)]Gal(b1-3)GlcNAc
# How it was run: as §1
# [5] = target: Fuc(a1-2)[GalNAc(a1-3)]Gal(b1-3)GalNAc(a1-3)[Fuc(a1-2)]Gal(b1-4)GlcNAc
# How it was run: as §1
# [6] = target: Fuc(a1-2)[GalNAc(a1-3)]Gal(b1-3)GlcNAc(b1-3)GalNAc
# How it was run: as §1
# [7] = target: Fuc(a1-2)[GalNAc(a1-3)]Gal(b1-3)GlcNAc(b1-6)GalNAc
# How it was run: as §1
# [8] = target: Fuc(a1-2)[GalNAc(a1-3)]Gal(b1-4)GlcNAc(b1-2)Man(a1-3)[Fuc(a1-2)[GalNAc(a1-3)]Gal(b1-4)GlcNAc(b1-2)Man(a1-6)]Man(b1-4)GlcNAc(b1-4)GlcNAc
# How it was run: as §1
# [9] = target: Fuc(a1-3)[Gal(b1-4)]GlcNAc
# How it was run: as §1
# [10] = target: Fuc(a1-3)[Gal(b1-4)]GlcNAc(b1-3)Gal(b1-4)[Fuc(a1-3)]GlcNAc(b1-3)Gal(b1-4)[Fuc(a1-3)]GlcNAc
# How it was run: as §1
# [11] = target: Fuc(a1-3)[Gal(b1-4)]GlcNAc(b1-4)Gal(b1-4)[Fuc(a1-3)]GlcNAc(b1-4)Gal(b1-4)[Fuc(a1-3)]GlcNAc
# How it was run: as §1
# [12] = target: Fuc(a1-3)[Gal3S(b1-4)]Glc
# How it was run: as §1
# [13] = target: Gal(a1-3)Gal(b1-4)GlcNAc(b1-6)GalNAc
# How it was run: as §1
# [14] = target: Gal(a1-3)Gal(b1-4)[Fuc(a1-3)]GlcNAc
# How it was run: as §1
# [15] = target: Gal(a1-4)Gal(b1-3)GlcNAc(b1-2)Man(a1-3)[Gal(a1-4)Gal(b1-3)GlcNAc(b1-2)Man(a1-6)]Man(b1-4)GlcNAc(b1-4)GlcNAc
# How it was run: as §1
# [16] = target: Gal(b1-3)GalNAc(b1-4)[Neu5Ac(a2-3)]Gal(b1-4)Glc
# How it was run: as §1
# [17] = target: Gal(b1-3)[Neu5Ac(a2-6)]GlcNAc(b1-6)Gal(b1-4)Glc
# How it was run: as §1
# [18] = target: Gal(b1-4)GlcNAc(b1-2)Man(a1-3)[Gal(b1-4)GlcNAc(b1-2)Man(a1-6)][Gal(b1-4)GlcNAc(b1-4)]Man(b1-4)GlcNAc(b1-4)[Fuc(a1-6)]GlcNAc
# How it was run: as §1
# [19] = target: Gal(b1-4)GlcNAc(b1-2)Man(a1-3)[Man(a1-6)]Man(b1-4)GlcNAc(b1-4)GlcNAc
# How it was run: as §1
# [20] = target: Gal(b1-4)GlcNAc(b1-2)Man(a1-6)[GlcNAc(b1-2)Man(a1-3)]Man(b1-4)GlcNAc(b1-4)GlcNAc
# How it was run: as §1
# [21] = target: Gal(b1-4)GlcNAc(b1-2)[Gal(b1-4)GlcNAc(b1-4)]Man(a1-3)[Gal(b1-4)GlcNAc(b1-2)[Gal(b1-4)GlcNAc(b1-6)]Man(a1-6)]Man(b1-4)GlcNAc(b1-4)GlcNAc
# How it was run: as §1
# [22] = target: Gal(b1-4)GlcNAc(b1-3)Gal(b1-4)GlcNAc
# How it was run: as §1
# Gal(b1-4)GlcNAc6P = target: Gal(b1-4)GlcNAc6P
# How it was run: as §1
# Gal3S(b1-3)GlcNAc = target: Gal3S(b1-3)GlcNAc
# How it was run: as §1
# [23] = target: Gal3S(b1-4)[Fuc(a1-3)]Glc6S
# How it was run: as §1
# Gal3S6S(b1-4)GlcNAc6S = target: Gal3S6S(b1-4)GlcNAc6S
# How it was run: as §1
binder,measurement,setting,value
B1,glycan array binding signal (z-score),[1],-0.132
same,glycan array binding signal (z-score),[2],-0.079
same,glycan array binding signal (z-score),[3],-0.122
same,glycan array binding signal (z-score),Fuc(a1-2)Gal6S(b1-4)Glc,-0.123
same,glycan array binding signal (z-score),[4],-0.115
same,glycan array binding signal (z-score),[5],-0.104
same,glycan array binding signal (z-score),[6],-0.094
same,glycan array binding signal (z-score),[7],-0.114
same,glycan array binding signal (z-score),[8],-0.049
same,glycan array binding signal (z-score),[9],-0.117
same,glycan array binding signal (z-score),[10],-0.115
same,glycan array binding signal (z-score),[11],-0.121
same,glycan array binding signal (z-score),[12],-0.146
same,glycan array binding signal (z-score),[13],-0.146
same,glycan array binding signal (z-score),[14],-0.123
same,glycan array binding signal (z-score),[15],0.083
same,glycan array binding signal (z-score),[16],-0.109
same,glycan array binding signal (z-score),[17],-0.091
same,glycan array binding signal (z-score),[18],-0.095
same,glycan array binding signal (z-score),[19],0.022
same,glycan array binding signal (z-score),[20],-0.13
same,glycan array binding signal (z-score),[21],-0.127
same,glycan array binding signal (z-score),[22],-0.096
same,glycan array binding signal (z-score),Gal(b1-4)GlcNAc6P,-0.111
same,glycan array binding signal (z-score),Gal3S(b1-3)GlcNAc,-0.108
same,glycan array binding signal (z-score),[23],0.156
same,glycan array binding signal (z-score),Gal3S6S(b1-4)GlcNAc6S,-0.104
